# “And” between values parts separate entries of the source, which are not always exact repeats. Equal values may be shown once. The source made the active and inactive calls.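 Rule for the calls, unless noted: active = normalized viability below 100% at a tested concentration; inactive = the rest.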
# Columns and labels:
# [1] = stimulators of nuclear beta-catenin in C2C12, primary screen, imaging, WNT3A-conditioned medium, mouse C2C12, NPC library (AID 1117326; in the data active = nuclear beta-catenin stimulation mostly above about 4.2%, no sharp cut-off; inactive = mostly below about 10%); details: stronger effect = higher value
# [2] = stimulators of insulin release from INS-1E, primary screen, cell-based, 5 mM glucose, NPC library (AID 1117329;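 active = compound raises insulin release from rat beta cells at 5 mM glucose, no numeric limit stated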); details: rat INS-1E insulin secretion, at 10 µM, stronger effect = higher value
# [3] = growth inhibition of GSK3B-pretreated HCT116 cells – cell-based, CellTiter-Glo, 0.2 to 20 µM (AID 1117336;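 active = compounds lowering colon cancer cell viability after pretreatment blocking the GSK3B kinase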); details: HCT116 viability after GSK3B inhibitor, at 20 µM, stronger effect = higher value
# [4] = inhibition of endothelial tube formation, primary screen, imaging, VEGF stimulated, CD31 staining, tube area, NPC library (AID 1117340;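 active = compound that reduces growth-factor-driven endothelial tube area in a mixed cell culture, no cutoff stated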); details: VEGF-stimulated ADSC/ECFC co-culture, at 10 µM, stronger effect = higher value
# [5] = glucagon-like peptide 1 release enhancers, primary assay, NCI-H716 cell line, NPC library (AID 1117341;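 active = compound raises GLP1 secretion from the human gut endocrine cells, with no numeric limit stated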); details: NCI-H716 cells, at 10 µM, stronger effect = higher value
# [6] = HCT116 colon cancer cell growth inhibition, primary screen, CellTiter-Glo luminescence, NPC library (AID 1117342;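 active = compounds that lower survival of HCT116 colon cancer cells in the luminescence readout, no numeric limit stated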); details: at 20 µM (top of the series)
# [7] = CellTiter-Glo luminescent readout of SW480 viability loss, NPC library primary (AID 1117343;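 active = compounds that lower viability of the colon cancer cells in the luminescence readout, with no numeric limit stated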); details: CellTiter-Glo luminescence; at 20 µM (top of the series)
# [8] = decreased DLD-1 cellular survival, CellTiter-Glo luminescent readout, NPC compound collection, primary HTS (AID 1117346;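 active = compounds that lower survival of DLD-1 colon cancer cells in the luminescence readout, no cutoff given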); details: DLD-1 viability, CellTiter-Glo luminescence; at 20 µM (top of the series)
# [9] = target: 6-phosphogluconate dehydrogenase, decarboxylating (Homo sapiens) (UniProt P52209); assay: 6PGD enzyme inhibitors, primary screen, biochemical, human, recombinant enzyme, NADPH absorbance (AID 1159550;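 active = at least 20% inhibition of 6-phosphogluconate dehydrogenase activity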); details: recombinant 6PGD, NADPH absorbance 341 nm; at 10 µM; stronger effect = higher value
# [10] = differential killing of epithelial or mesenchymal cells, primary screen, imaging, PC-3E GFP, TEM4-18 mCherry, co-culture (AID 1345086;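 active = compounds killing one labelled cell type while sparing the other, by normalised counts and ratio limits, not self-fluorescent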;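 for all read-outs here: cells exposed to compound for 72 h before imaging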;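 for red/green cell ratio (normalised): normalised mesenchymal count divided by normalised epithelial count so high means epithelial killing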); details: imaging cell counts, at 1 µM; for red/green cell ratio (normalised): actives lie on both sides, counts scaled to control wells, 1 = unselective
# [11] = sensitizers of A549 cells to miR-34 induction, primary screen, imaging, A549 dox-inducible miR-34, nuclei and caspase counts (AID 1347080;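 active = compounds whose cell count with miR-34 switched on is under 0.7 times the count with it off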); details: A549 miR-34 inducible, Hoechst nuclei count, 48 h
# [12] = survival rescue of mitochondrial mutant cells in low glucose, primary screen, MELAS cybrids, Rieske KO mouse fibroblasts, CellTiter-Glo (AID 1508586;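 active = mean z-score across replicates of 1.96 or higher in either the MELAS or the Rieske mutant cell line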;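 note: z relative to plate mean and SD of compound and empty wells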)
# [13] = ovarian cancer cell viability with rucaparib, profiling panel, oncology-focused library, rucaparib conditional (AID 1508598); details: patient-derived ovarian cancer cells, CellTiter-Glo viability, 144 h, stronger effect = lower value
# F380Y = assay: modulators of BK channel variants, profiling panel, selectivity assay, cell-based, U2OS BacMam, thallium flux, beta subunits (AID 1259406;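 active = thallium flux through the channel raised or lowered by more than 3 SD from vehicle-only wells, actives on both sides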;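 note: initial slope of Thallos dye fluorescence rise after thallium is added; log ratio against the mean of 0.3% DMSO vehicle wells on the same plate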); details: at 30 µM
# F380Y/beta1 = assay: as above; details: at 30 µM
# F380Y/beta2Delta = assay: as above; details: at 30 µM
# F380Y/beta4 = assay: as above; details: at 30 µM
# [14] = target: Calcium-activated potassium channel subunit alpha-1 (Homo sapiens) + Leucine-rich repeat-containing protein 26 (Homo sapiens) (UniProt Q12791+Q2I0M4); assay: as above; details: F380Y/Slo1WT/gamma1, at 30 µM
# R275C = assay: as above; details: at 30 µM
# R275C/beta1 = assay: as above; details: at 30 µM
# [15] = measured here: epithelial PC-3E GFP cell survival
# [16] = measured here: mesenchymal TEM4-18 mCherry cell survival
# [17] = MELAS cybrid survival, CellTiter-Glo 48 h, stronger effect = higher value
# [18] = Rieske KO mouse fibroblast survival, CellTiter-Glo 72 h
# [19] = at 0.000305 µM, OCI-C5x cells, with rucaparib 10 µM, 100% = cells with rucaparib alone
# [20] = at 0.000305 µM, OCI-C5x cells, without rucaparib
# [21] = at 0.000305 µM, OCI-P5x cells, with rucaparib 20 µM, 100% = cells with rucaparib alone
# [22] = at 0.000305 µM, OCI-P5x cells, without rucaparib
# [23] = at 0.00122 µM, OCI-C5x cells, with rucaparib 10 µM, 100% = cells with rucaparib alone
# [24] = at 0.00122 µM, OCI-C5x cells, without rucaparib
# [25] = at 0.00122 µM, OCI-P5x cells, with rucaparib 20 µM, 100% = cells with rucaparib alone
# [26] = at 0.00122 µM, OCI-P5x cells, without rucaparib
# [27] = at 0.00488 µM, OCI-C5x cells, with rucaparib 10 µM, 100% = cells with rucaparib alone
# [28] = at 0.00488 µM, OCI-C5x cells, without rucaparib
# [29] = at 0.00488 µM, OCI-P5x cells, with rucaparib 20 µM, 100% = cells with rucaparib alone
# [30] = at 0.00488 µM, OCI-P5x cells, without rucaparib
# [31] = at 0.0195 µM, OCI-C5x cells, with rucaparib 10 µM, 100% = cells with rucaparib alone
# [32] = at 0.0195 µM, OCI-C5x cells, without rucaparib
# [33] = at 0.0195 µM, OCI-P5x cells, with rucaparib 20 µM, 100% = cells with rucaparib alone
# [34] = at 0.0195 µM, OCI-P5x cells, without rucaparib
# [35] = at 0.0781 µM, OCI-C5x cells, with rucaparib 10 µM, 100% = cells with rucaparib alone
# [36] = at 0.0781 µM, OCI-C5x cells, without rucaparib
# [37] = at 0.0781 µM, OCI-P5x cells, with rucaparib 20 µM, 100% = cells with rucaparib alone
# [38] = at 0.0781 µM, OCI-P5x cells, without rucaparib
# [39] = at 0.313 µM, OCI-C5x cells, with rucaparib 10 µM, 100% = cells with rucaparib alone
# [40] = at 0.313 µM, OCI-C5x cells, without rucaparib
# [41] = at 0.313 µM, OCI-P5x cells, with rucaparib 20 µM, 100% = cells with rucaparib alone
# [42] = at 0.313 µM, OCI-P5x cells, without rucaparib
# [43] = at 1.25 µM, OCI-C5x cells, with rucaparib 10 µM, 100% = cells with rucaparib alone
# [44] = at 1.25 µM, OCI-C5x cells, without rucaparib
# [45] = at 1.25 µM, OCI-P5x cells, with rucaparib 20 µM, 100% = cells with rucaparib alone
# [46] = at 1.25 µM, OCI-P5x cells, without rucaparib
# [47] = at 5 µM, OCI-C5x cells, with rucaparib 10 µM, 100% = cells with rucaparib alone
# [48] = at 5 µM, OCI-C5x cells, without rucaparib
# [49] = at 5 µM, OCI-P5x cells, with rucaparib 20 µM, 100% = cells with rucaparib alone
# [50] = at 5 µM, OCI-P5x cells, without rucaparib
# Sequence of Calcium-activated potassium channel subunit alpha-1 (Homo sapiens) + Leucine-rich repeat-containing protein 26 (Homo sapiens) (Q2I0M4 whole entry, looked up, one chain of several): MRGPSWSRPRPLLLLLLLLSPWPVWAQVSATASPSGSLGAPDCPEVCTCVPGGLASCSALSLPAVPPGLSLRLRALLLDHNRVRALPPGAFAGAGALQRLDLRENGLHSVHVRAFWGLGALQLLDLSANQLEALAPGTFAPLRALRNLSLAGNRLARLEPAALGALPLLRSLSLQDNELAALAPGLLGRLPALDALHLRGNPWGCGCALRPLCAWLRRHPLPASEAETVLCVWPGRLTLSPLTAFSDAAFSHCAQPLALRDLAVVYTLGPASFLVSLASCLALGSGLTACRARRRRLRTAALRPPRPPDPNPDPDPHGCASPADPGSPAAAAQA
# Sequence of 6-phosphogluconate dehydrogenase, decarboxylating (Homo sapiens) (P52209 whole entry, looked up): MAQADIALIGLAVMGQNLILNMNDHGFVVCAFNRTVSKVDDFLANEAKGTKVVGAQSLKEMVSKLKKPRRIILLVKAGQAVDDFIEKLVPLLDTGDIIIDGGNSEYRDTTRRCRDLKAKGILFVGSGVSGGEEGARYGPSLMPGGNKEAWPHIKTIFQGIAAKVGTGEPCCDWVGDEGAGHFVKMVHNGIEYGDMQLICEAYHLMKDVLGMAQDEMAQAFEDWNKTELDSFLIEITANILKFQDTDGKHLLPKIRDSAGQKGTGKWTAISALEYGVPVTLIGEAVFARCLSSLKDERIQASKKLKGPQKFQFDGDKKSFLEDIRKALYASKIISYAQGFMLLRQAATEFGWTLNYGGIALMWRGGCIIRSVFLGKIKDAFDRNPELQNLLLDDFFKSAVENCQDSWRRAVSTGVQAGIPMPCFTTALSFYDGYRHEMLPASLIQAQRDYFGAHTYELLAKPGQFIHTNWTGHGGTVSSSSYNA
smiles,measurement,setting,value
CCCCCCNC(=O)n1cc(F)c(=O)[nH]c1=O,nuclear beta-catenin stimulation,[1]; at 10 µM,41.7% (active)
same,nuclear beta-catenin stimulation,"[1]; stimulation, at 2 µM",9.5%
same,insulin secretion stimulation,[2],0.3% (inactive)
same,viability decrease,[3],65.6% (active)
same,tube area decrease,[4],68.7% (active)
same,GLP1 secretion stimulation,[5],-0.8% (inactive)
same,inhibition of viability,[6],42% (inactive)
same,viability decrease (inhibition),[7],83.7% (active)
same,viability decrease (inhibition),[8],30.3% (inactive)
same,inhibition,[9],1.06% (inactive)
same,red/green cell ratio (normalised),[10],0.85 (inactive)
same,normalised cell number,[10]; [15],0.88
same,normalised cell number,[10]; [16],0.75
same,fold change,"[11]; stronger effect = lower value, cell number ratio, induced over uninduced",1.09 (inactive) and 1.08 (inactive)
same,fold change,[11]; measured here: relative caspase fold change +Dox/-Dox,1.38 and 0.815
same,cell count,"[11]; measured here: total cells with miR-34 induction, stronger effect = lower value",3390 and 2360
same,cell count,[11]; measured here: total cells without miR-34 induction,3110 and 2180
same,z-score,[12]; [17],-0.365 (inactive) and -0.769 (inactive)
same,z-score,[12]; [18],0.677 and -3.1
same,viability,[13]; [19],125% (inactive)
same,viability,[13]; [20],114% (inactive)
same,viability,[13]; [21],108% (inactive)
same,viability,[13]; [22],129% (inactive)
same,viability,[13]; [23],128% (inactive)
same,viability,[13]; [24],121% (inactive)
same,viability,[13]; [25],115% (inactive)
same,viability,[13]; [26],115% (inactive)
same,viability,[13]; [27],115% (inactive)
same,viability,[13]; [28],125% (inactive)
same,viability,[13]; [29],108% (inactive)
same,viability,[13]; [30],117% (inactive)
same,viability,[13]; [31],114% (inactive)
same,viability,[13]; [32],113% (inactive)
same,viability,[13]; [33],107% (inactive)
same,viability,[13]; [34],113% (inactive)
same,viability,[13]; [35],134% (inactive)
same,viability,[13]; [36],117% (inactive)
same,viability,[13]; [37],103% (inactive)
same,viability,[13]; [38],117% (inactive)
same,viability,[13]; [39],133% (inactive)
same,viability,[13]; [40],112% (inactive)
same,viability,[13]; [41],101% (inactive)
same,viability,[13]; [42],112% (inactive)
same,viability,[13]; [43],129% (inactive)
same,viability,[13]; [44],128% (inactive)
same,viability,[13]; [45],95.1% (active)
same,viability,[13]; [46],104% (inactive)
same,viability,[13]; [47],223% (inactive)
same,viability,[13]; [48],172% (inactive)
same,viability,[13]; [49],76.9% (active)
same,viability,[13]; [50],77.9% (active)
same,log fold change Tl+ flux,F380Y,-0.0314 (inactive)
same,log fold change Tl+ flux,F380Y/beta1,-0.0124 (inactive)
same,log fold change Tl+ flux,F380Y/beta2Delta,-0.0543 (inactive)
same,log fold change Tl+ flux,F380Y/beta4,-0.0261 (inactive)
same,log fold change Tl+ flux,[14],-0.0355 (inactive)
same,log fold change Tl+ flux,R275C,-0.0237 (inactive)
same,log fold change Tl+ flux,R275C/beta1,0.00244 (inactive)
CN(CCOc1ccc(CC2SC(=O)NC2=O)cc1)c1ccccn1 (configuration not stated),nuclear beta-catenin stimulation,[1]; at 10 µM,4.7% (inactive)
same,nuclear beta-catenin stimulation,"[1]; stimulation, at 2 µM",0.1%
same,insulin secretion stimulation,[2],-0.5% (inactive)
same,viability decrease,[3],-166% (inactive)
same,tube area decrease,[4],-11.1% (inactive)
same,GLP1 secretion stimulation,[5],-2.5% (inactive)
same,inhibition of viability,[6],-4.27% (inactive)
same,viability decrease (inhibition),[7],17.9% (inactive)
same,viability decrease (inhibition),[8],-28.4% (inactive)
same,inhibition,[9],-0.784% (inactive)
same,red/green cell ratio (normalised),[10],0.92 (inactive)
same,normalised cell number,[10]; [15],1.63
same,normalised cell number,[10]; [16],1.5
same,z-score,[12]; [17],-0.369 (inactive) and -0.527 (inactive)
same,z-score,[12]; [18],0.76 and -1.4
same,viability,[13]; [19],112% (inactive)
same,viability,[13]; [20],124% (inactive)
same,viability,[13]; [21],91.6% (active)
same,viability,[13]; [22],99.1% (active)
same,viability,[13]; [23],116% (inactive)
same,viability,[13]; [24],133% (inactive)
same,viability,[13]; [25],104% (inactive)
same,viability,[13]; [26],108% (inactive)
same,viability,[13]; [27],123% (inactive)
same,viability,[13]; [28],129% (inactive)
same,viability,[13]; [29],96.3% (active)
same,viability,[13]; [30],106% (inactive)
same,viability,[13]; [31],114% (inactive)
same,viability,[13]; [32],137% (inactive)
same,viability,[13]; [33],108% (inactive)
same,viability,[13]; [34],116% (inactive)
same,viability,[13]; [35],106% (inactive)
same,viability,[13]; [36],128% (inactive)
same,viability,[13]; [37],103% (inactive)
same,viability,[13]; [38],113% (inactive)
same,viability,[13]; [39],110% (inactive)
same,viability,[13]; [40],148% (inactive)
same,viability,[13]; [41],106% (inactive)
same,viability,[13]; [42],119% (inactive)
same,viability,[13]; [43],107% (inactive)
same,viability,[13]; [44],131% (inactive)
same,viability,[13]; [45],101% (inactive)
same,viability,[13]; [46],115% (inactive)
same,viability,[13]; [47],106% (inactive)
same,viability,[13]; [48],133% (inactive)
same,viability,[13]; [49],103% (inactive)
same,viability,[13]; [50],116% (inactive)
same,log fold change Tl+ flux,F380Y,-0.00159 (inactive) and 0.0548 (inactive)
same,log fold change Tl+ flux,F380Y/beta1,0.17 (active) and 0.199 (active)
same,log fold change Tl+ flux,F380Y/beta2Delta,-0.0425 (inactive) and 0.0999 (inactive)
same,log fold change Tl+ flux,F380Y/beta4,-0.0318 (inactive) and 0.0667 (inactive)
same,log fold change Tl+ flux,[14],-0.00356 (inactive) and 0.0332 (inactive)
same,log fold change Tl+ flux,R275C,0.0457 (inactive) and 0.0237 (inactive)
same,log fold change Tl+ flux,R275C/beta1,0.113 (active) and 0.178 (active)

# Reference: PubChem BioAssay
